Bioassay records as filed in PubChem.
Peg3 promoter: inhibitors of Peg3 promoter; AID 588405; inhibition, % at 20 µM; HeLa PEG-Prom luciferase reporter, luminescence, overnight; hit rate 1.7% among 360,000;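 active means inhibition of at least 50% at 20 µM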
TRPM1 prom inh: reduces MITF-dependent TRPM1 promoter luciferase signal; SK-MEL-5 TRPM1 promoter luciferase, 24 h; inhibition, % at 12.5 µM; hit rate 0.83% among 330,000; AID 488899;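 active means mean inhibition across replicates of 60% or more, whatever share of single replicates reaches that level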
LMP1 NFkB inh: reduces LMP1-driven NF-kappaB luciferase signal; LMP1-induced NF-kappaB luciferase reporter cells, luminescence; inhibition, % at 12.5 µM; AID 504558; hit rate 0.69% among 350,000; in the data active means inhibition above about 41%;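 further: 0% = neutral control wells and 100% = reference inhibitor control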
Shn3 3UTR inh: Schnurri-3 reporter inhibition in Clone20 osteoblasts; inhibition, % at 12.5 µM; hit rate 0.52% among 360,000; Clone20 osteoblast Shn3 3'UTR firefly luciferase, 24 h;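 active means mean inhibition of at least 75% with every replicate also reaching 75%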;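 further: 0% = median of neutral control wells and 100% = pilot-screen positive control compound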
TWEAK Fn14 block: TWEAK-Fn14 signaling inhibition; TWEAK-stimulated Fn14 reporter cells, luciferase luminescence, 8 h; inhibition, % at 10 µM; hit rate 2% among 360,000; in the data active means inhibition above about 50%
TROY NFkB inh: TROY signaling inhibition; Q293 LMP1-TROYcd NF-kB luciferase reporter, 4 h; inhibition, % at 10 µM; hit rate 0.98% among 360,000; AID 1347056;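 active means compounds whose plate-normalised and pattern-corrected inhibition of the luciferase reporter signal at the single screening dose is 50% or more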
Starred values were filed as active, the others as inactive; u = inconclusive; x = not tested or not shown. This is a sample that favours compounds with a hit; in the whole collection about 4.1% have one here.

SMILES | Peg3 promoter | TRPM1 prom inh | LMP1 NFkB inh | Shn3 3UTR inh | TWEAK Fn14 block | TROY NFkB inh
COC(=O)c1c(-c2ccc3ccccc3c2)csc1NC(=O)Cc1ccc(OC)c(OC)c1 | 42 | 16 | 13 | 59 | 65* | 47
Cc1ccc(C(=O)N/C(=C\c2ccc(-c3ccc(Cl)cc3)o2)C(=O)NCCCN(C)C)cc1 | 103* | 86* | -1 | 1 | -47 | -12
NC(Cc1ccccc1)c1csc(NC(=O)Nc2ccccc2Oc2ccccc2)n1 (stereo not drawn) | 104* | x | x | u | 24 | 12
Cc1cccc2cc(C#N)c(SCC(=O)N3CC(=O)Nc4ccccc43)nc12 | 21 | 65* | -49 | 28 | 10 | 35
CCOc1ccc(Nc2ncnc3ccc([N+](=O)[O-])cc23)cc1 | 12 | -7 | u | 9 | 77* | 51*
N#Cc1cccc(NC(=O)CCNS(=O)(=O)c2ccc3[nH]c(=O)oc3c2)c1 | 16 | 0 | x | -11 | -32 | -7
O=C(CSc1nc2ccccc2c(=O)[nH]1)Nc1ccc(N2CCOCC2)c(Cl)c1 | 7 | 2 | -1 | 24 | -14 | -4
Cc1ccc(NC(=O)c2ccc3c(c2)OCCO3)nc1 | -33 | 13 | 50* | 23 | 62* | 29
CC(C)(C)c1ccc(CC(=O)N2CCC2(C)C(=O)NCc2cccc3ccccc23)cc1 (stereo not drawn) | 52* | x | x | 8 | 7 | 5
O=C(C1CCOCC1)N1CCCC(N2CCN(c3ccc(F)cc3)CC2)C1 (stereo not drawn) | 20 | 4 | -5 | -9 | 6 | -22
O=C(/C=C/c1ccc(Cl)cc1)N1CCN(c2ccc([N+](=O)[O-])c(N3CCOCC3)c2)CC1 | 43 | 10 | 21 | -9 | 64* | 56*
CCN(CC)CCNC(=O)c1nn(-c2ccc(Cl)cc2)c2c1CCc1cc(OC)ccc1-2 | 94* | 14 | -7 | 36 | -38 | -12
CCN=c1scc(-c2ccc(F)cc2)n1/N=C/c1ccccn1 | -306 | -84 | -20 | -71 | 24 | -21
OC(c1cccc(F)c1)c1ncc(-c2ccc(Oc3ccccc3)cc2)[nH]1 (stereo not drawn) | -34 | x | x | -37 | -2 | 26
O=C(CSc1nnc(-c2cccs2)o1)c1cccs1 | -305 | -72 | -25 | -43 | -18 | -58
CN(C)CCNC=C(C(=O)Nc1ccc(Cl)cc1Cl)C(=O)Nc1ccc(Cl)cc1Cl | 91* | 19 | -52 | -19 | 16 | 54*
NS(=O)(=O)c1cccc(NC(=O)CSc2nc3ccccc3c(=O)n2CC2CCCO2)c1 (stereo not drawn) | 2 | -14 | 2 | -12 | 9 | 20
CCCOc1ccc(Br)cc1/C=N/NC(=O)c1cc(OC)c(OC)c(OC)c1 | 25 | 9 | 2 | -1 | 35 | -1
CCOC(=O)C1CCCN(C(=O)c2ccc(OC(C)=O)cc2)C1 (stereo not drawn) | 9 | 5 | -5 | -13 | 5 | 12
CC(=O)NC(c1cccc([N+](=O)[O-])c1)c1ccc2cccnc2c1O (stereo not drawn) | 41 | 44 | 62* | 91* | 29 | 11
COc1ccc(NC(=O)COC(=O)Cc2c[nH]c3ccccc23)cc1OC | 0 | 8 | 70* | -4 | 6 | -7
CCOC(=O)c1ccc(NC(=O)c2nc[nH]c2C(=O)NCCNC(=O)c2[nH]cnc2C(=O)Nc2ccc(C(=O)OCC)cc2)cc1 | 91* | 100* | 4 | 88* | 6 | 3
Cc1cc(NC2CCCC2)n2nc(C)c(-c3ccccc3)c2n1 | -127 | -91 | -23 | -17 | -31 | -31
O=C(c1cc(-c2ccc(Cl)c(Cl)c2)on1)N1CCCCCC1 | -371 | -128 | -42 | -114 | -19 | -27
CC(=O)N(Cc1ccccc1)c1c(N)nc(N)[nH]c1=O | 19 | 9 | -2 | -8 | -5 | 17
SMILES | Peg3 promoter | TRPM1 prom inh | LMP1 NFkB inh | Shn3 3UTR inh | TWEAK Fn14 block | TROY NFkB inh
c1ccc2oc(-c3csc(NCC4CCCO4)n3)cc2c1 (stereo not drawn) | -279 | -58 | -24 | -49 | 80* | -10
COc1ccc(N2CCN(C(=O)Cn3ncc4c([nH]c5ccccc54)c3=O)CC2)cc1 | 53* | 0 | -12 | 0 | 9 | -5
Cc1nc2nc(N)nc(OCc3ccccc3)c2nc1C | 15 | x | x | 5 | 4 | -4
CCOC(=O)c1sc2nc(NC(=O)C3CC3)sc2c1C | -100 | x | -32 | -63 | -44 | -51
CC[N+]1(C)CCC(O)(/C=C/c2ccccc2)C(C(=O)/C=C/c2ccccc2)C1 (stereo not drawn) | 97* | 66* | -3 | 99* | 65* | 12
Cc1ccc(NC(=O)c2c3c(nc4ccccc24)CCC3)cc1S(=O)(=O)N(C)C | 21 | 30 | 7 | 6 | 71* | 48
CC(=O)N1CCc2c(sc(NC(=O)c3ccc([N+](=O)[O-])o3)c2C#N)C1 | 109* | 95* | -16 | 13 | -1 | -28
O=C(c1cn(Cc2ccccc2)nc1-c1cccnc1)N1CCN(Cc2ccccc2)CC1 | 98* | -11 | -1 | -11 | 9 | -2
O=S(=O)(c1ccc(NC(=S)NCCC(c2ccccc2)c2ccccc2)cc1)N1CCOCC1 | 47 | 29 | -7 | 50 | 56* | 39
CC(=O)NNc1nc(-c2ccccc2)c2cc(Cl)ccc2n1 | 2 | x | -1 | 13 | -3 | -6
N#CCCN(Cc1ccccc1)C(=S)Nc1ccc(F)cc1 | 7 | -12 | -31 | x | 5 | -4
O=C(/C=C/c1ccc([N+](=O)[O-])cc1)c1ccccc(=O)c1O | 107* | 69* | 19 | 59 | 72* | -29
Oc1[nH]c2ccccc2c1N=Nc1ccccc1Cl | -106 | -14 | -37 | -52 | -19 | -26
c1ccc(-c2cn(-c3ccccc3)c3ncnc(N4CCCCC4)c23)cc1 | 40 | 3 | -8 | 6 | 17 | 29
Cc1ccc(S(=O)(=O)/N=C2\C=C(Nc3cccc(C(=O)O)c3)C(=O)c3ccccc32)c(C)c1 | -53 | 17 | -13 | 5 | 93* | 16
CCC1CCCCN1S(=O)(=O)c1ccc(C(=O)Nc2nnc(C3CC3)o2)cc1 (stereo not drawn) | 19 | -2 | 6 | 43 | 19 | 22
COC(=O)c1ccc(COc2ccccc2/C=C(\C#N)C(=O)Nc2c(C)cc(C)cc2C)cc1 | 75* | 8 | 15 | 71 | 68* | 20
COc1cccc2c(N/N=C/c3ccc(O)c(O)c3)cc(C)nc12 | -93 | -23 | -10 | -25 | -1 | -15
COc1cccc(N2C(C(C)=O)=NN(c3ccccc3)C2c2ccc(N3CCOCC3)cc2)c1 (stereo not drawn) | -101 | -17 | -5 | -76 | 55* | 43
C/C(=N\Nc1ccc(Cl)c(C(=O)O)c1)c1ccccn1 | -1 | -5 | -8 | -36 | -4 | -67
CCCN1CCC(NC(=O)CC2C(=O)NCCN2Cc2ccccc2C)CC1 (stereo not drawn) | -3 | -10 | 1 | 0 | -6 | 2
